# Screens as filed in PubChem.
# Dicer inh – inhibitors of Dicer pre-microRNA processing, primary screen, biochemical, cat-ELCCA, chemiluminescence; cat-ELCCA pre-miR-21 Dicer processing; active compounds read high; z-score at 25 µM; 47,000 tested, 6% active; AID 1347074, 2019; in the data active = z-score above about 3, passing the limit was not always enough;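 note: higher signal means more uncleaved substrate so more Dicer inhibition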
# A number is an active result; n = inactive. Many of the other results were omitted from the sample, so hits are more common in it than they were.
SMILES,Dicer inh
N#CCCN(CCc1ccccn1)C(=O)Nc1ccccc1Cl,n
C=C1c2cccc(O)c2C(O)=C2C(=O)[C@]3(O)C(O)=C(C(N)=O)C(=O)[C@@H](N(C)C)[C@@H]3[C@@H](O)[C@H]12,23
Cc1csc2ncnc(NCCc3ccc(Cl)cc3)c12,n
CCOc1ccc(C)cc1S(=O)(=O)n1c(C)nc2ccccc21,n
CCOC(=O)c1c(C)oc2ccc(OC)cc12,n
S=C(NCC1CC1)N/N=C/c1ccccc1Cl,n
C/C(=N/OC(=O)c1ccc(C(F)(F)F)cc1)c1oc(C)nc1C,n
CCN(C(=O)c1nn(C)cc1[N+](=O)[O-])c1ccccc1,n
CC1(C)CC(=O)C=C(SCc2c(Cl)cccc2Cl)S1,n
Cc1cc2oc(=O)sc2cc1NS(=O)(=O)c1cccc2cccnc12,n
CCOc1ccc(S(=O)(=O)NCc2ccccn2)c(C)c1C,n
c1csc(-c2ccn3cnnc3n2)c1,n
CC1=CC(C)C2COC(c3ccc4c(c3)OCO4)C1C2C (stereo not drawn),4
COc1ccccc1C1C(C(=O)OCC2CCCO2)=C(C)NC2=C1C(=O)CC(C)(C)C2 (stereo not drawn),n
CC1CN(CCn2cnc3c(N)ncnc32)CC(C)O1 (stereo not drawn),n
Cc1ccc(C)n1-c1ccc(SCC(=O)O)cc1,n
O=c1oc(-c2ccccc2)nc2sc3c(c12)CCCCC3,3.07
O=C(c1ccc2c(c1)OCO2)N1CCN(Cc2ccc3c(c2)OCO3)CC1,n
Cc1onc(-c2ccccc2Cl)c1C(=O)N1C=Cc2ccccc2C1C#N (stereo not drawn),n
Nc1cc(N)nc(SCCC(=O)O)n1,3.3
CN(C)c1ncnc2c1[nH]c1ccccc12,3.5
Cc1cc(C)c(S(=O)(=O)Nc2ccc(Br)c3cccnc23)c(C)c1,n
NC(=O)NS(=O)(=O)c1ccc(N)cc1,n
Fc1ccc(OCc2nnc3n2N=C(c2ccc(Br)cc2)CS3)cc1,n
C=CCOc1ccc(C(=O)N(Cc2ccc(OC)c(OC)c2)C2CCS(=O)(=O)C2)cc1 (stereo not drawn),n
SMILES,Dicer inh
CC(=O)c1cc2cc(Cl)cc(Cl)c2o1,n
O=C(Oc1ccc2oc(=O)sc2c1)c1ccccc1Cl,7.2
CCCc1nn(C)cc1C(=O)NCC(=O)OCC,4.8
Cc1cc2c(NC(=O)c3ccccc3C(=O)O)cccc2nn1,n
CCCCc1c(C)nc(N)[nH]c1=O,n
CC(C)(C)c1oncc1C(=O)N1CCOCC1,n
CCOC(=O)C1=C(C)Nc2nc3ccccc3n2C1c1ccccc1C (stereo not drawn),n
O=[N+]([O-])c1cccnc1Oc1ncnc2cc(Cl)ccc12,n
NC(=O)c1ccc(-c2ccccn2)s1,n
COc1ccc2c(c1)nc(COc1ccccc1)n2C,n
Cc1cc(S(=O)(=O)Nc2ccccn2)c(C)cc1Cl,n
O=C(Nc1ccccc1)Nc1cccc(NC(=O)Nc2ccccc2)c1F,n
CCOC(=O)C1=C(C)N2CCCN=C2S1,3.34
Cc1ccc(/C(O)=C2/C(=O)C(=O)N(CCN(C)C)C23C(=O)N(C)c2ccccc23)cc1 (stereo not drawn),n
O=c1c2ccccc2c(-c2ccc(F)cc2)nn1CCO,n
Cc1ccc(C(Nc2ccccn2)c2ccc3ccc(C)nc3c2O)cc1 (stereo not drawn),n
Nc1ncnc2c1ncn2[C@@H]1O[C@H](COP(=O)(O)O)[C@@H](O)[C@H]1O,n
COc1cc(C2SCCS2)cc([N+](=O)[O-])c1OS(=O)(=O)c1cc(Cl)ccc1Cl,n
Cc1ccc(Cn2nc(C)cc2C(=O)Nc2ccc(Cl)cc2)cc1,n
COc1ccc(-n2c(C)c([N+](=O)[O-])c3ccc(O)c(CN4CCCCC4)c32)cc1,3.5
CCOC(=O)CSc1nc2sc3c(c2c(=O)n1-c1ccccc1)CCN(C)C3,n
O=C1CNC(=S)N1Cc1cccc(Cl)c1,n
Cc1ccc(C2Sc3ccccc3N=C3c4ccccc4SCC32)cc1 (stereo not drawn),n
CC(C)(C)CC(C)(C)c1ccc(OCCOCC[N+](C)(C)Cc2ccccc2)cc1,n
COc1cc(C2Nc3ccccc3NC3=C2C(=O)CC(c2ccc(OC)c(OC)c2)C3)ccc1O (stereo not drawn),n
SMILES,Dicer inh
Cc1cc2n(n1)C(c1cccc(O)c1)Nc1c(C)cccc1-2 (stereo not drawn),4.3
CCSC1=N/C(=C\c2cc3c(cc2Cl)OCO3)C(=O)S1,n
O=C(NC(=S)NNc1ncc(C(F)(F)F)cc1Cl)c1ccccc1,n
CCOC(=O)CNC(=O)c1ccccc1,n
CCCCCc1ccc(/C(N)=N/O)cc1,n
N/C(CS(=O)(=O)Cc1ccco1)=N\O,4.46
COCCNC(=O)c1nn2c(C(F)(F)F)c3c(nc2c1Cl)-c1ccccc1CC3,4.73
Cc1ccc(C)c(Oc2coc3cc(OC(=O)c4ccco4)ccc3c2=O)c1,n
Cc1ccccc1NS(=O)(=O)c1cccc2c(N(C)C)cccc12,n
Cc1ccc(C2=NC(C(F)(F)F)(C(F)(F)F)N=C(N3CCOCC3)O2)cc1,n
N#C/C(=C\c1ccsc1Sc1ccc(Cl)cc1)C(=O)c1cccs1,n
CCOC(=O)N1CCC(N2CCN(S(=O)(=O)c3ccc(OC)cc3)CC2)CC1,n
CCCc1nc(NC)nc(-c2ccccc2O)n1,n
CCOC(=O)C(=CNc1ccccc1-n1cccc1)C(=O)OCC,n
O=C(CSc1nnnn1-c1ccccc1)N1CCN(S(=O)(=O)c2ccccc2)C1,n
Brc1ccc(-c2cn3ccsc3n2)cc1,n
CC(=O)Nc1ccc(NC(=O)CCCC(=O)O)cc1,n
Clc1ccc(Nc2nnc3c4ccccc4c4ccccc4c3n2)cc1,n
FC(F)(F)c1cc(-c2cccs2)c2nncn2n1,n
CCOC(=O)CCC(=O)c1c(C)oc2ccc(OC)cc12,3.1
Nc1cc(=O)[nH]n1C1CCN(c2ccccc2)CC1,3.21
O=C1CC(c2ccc(Cl)cc2)CC2=C1C(c1ccc3c(c1)OCO3)Nc1ccccc1N2 (stereo not drawn),n
CSCCC1Oc2ccc(Br)cc2C2CC(c3ccccc3O)=NN12 (stereo not drawn),11.3
Cc1cc(C)c2ccc(C3C(=O)c4ccc(O)cc4C3=O)nc2c1 (stereo not drawn),3.13
COC(=O)C(C(=O)Nc1cc(C)on1)C1CCCC1 (stereo not drawn),n
SMILES,Dicer inh
COc1ccccc1-n1cnc2cc(Nc3nnc(C)c4ccccc34)ccc21,n
COc1cccc(OC)c1C(=O)NC(=O)Nc1c(Br)cc(Br)cc1Br,n
Cn1c(=O)c2c(nc(NC3CCCCC3)n2Cc2c(F)cccc2Cl)n(C)c1=O,n
Cc1ccc(C)n1-c1cc([N+](=O)[O-])ccc1N1CCN(C(=O)N(C)C)CC1,n
O=C(Nc1ccccn1)c1cccc(C(=O)Nc2ccccn2)n1,3.5
CCOC(=O)c1ccc2[nH]cc(C(=O)OCC)c(=O)c2c1,n
CSc1ssc(=Nc2ccc(C)cc2)c1-c1ccccc1,n
O=c1c2c3c(sc2ncn1-c1ccccc1)CCCC3,n
COC(=O)c1ccc(Cn2cnc([N+](=O)[O-])n2)cc1,n
Cn1c(=O)n(C)c2cc(S(=O)(=O)N3CCCC3)ccc21,3.45
